Compounds with a hit are over-represented: about 12% of the library has one in this group of screens.
Pf growth 48h: inhibits P. falciparum growth in the first generation, 48 h. Potency, µM (highest dose often 28.7 µM), without a hit: at the highest dose activity change, negative = inhibition, usual class: inhibitors. AID 504832. P. falciparum luciferase growth in erythrocytes, 48 h. 310,000 tested, 5.9% active; note: % is set by controls: 0 for no effect and ±100 for the full control effect
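Firefly luciferase activity from engineered P. falciparum reports growth; inhibitors lower the luminescent signal. Cultures contained 2% hematocrit erythrocytes at 0.1% final parasitemia.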
SARS PLP yeast: blocks SARS-CoV papain-like protease in a yeast assay; Potency, µM (titrated, usually from 32.9 µM), for inactives: at the highest dose activity, positive = growth rescue, actives largely listed as activators; 330,000 tested, 0.19% active; S. cerevisiae expressing SARS-CoV PLpro, growth rescue; calls by dose curve; note: 0% is about no effect; nearly all actives have a fitted effect of over 55% in size
Sm TGR inh: blocks Schistosoma mansoni thioredoxin glutathione reductase; purified TGR, DTNB reduction, TNB absorbance 405 nm; Potency, µM (highest dose often 114 µM), for inactives: at the highest dose activity change, negative = inhibition, hits mostly inhibitors; 360,000 tested, 3% active; note: % is set by controls: 0 for no effect and ±100 for the full control effect; nearly all actives have a fitted effect of over 60% in size
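Kinetic colorimetric format: TGR-catalysed, NADPH-driven DTNB reduction monitored via TNB absorbance. Enzyme dispensed at 20 nM; compound exposure 15 min at room temperature before reaction start.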
Pf growth 96h: inhibits malaria parasite growth, 96 h | AID 504834 | 320,000 tested, 6.9% active | Potency, µM (doses to about 28.7 µM), without a hit: at the highest dose activity change, negative = inhibition, usual class: inhibitors | P. falciparum luciferase reporter growth, 96 h; note: % is set by controls: 0 for no effect and ±100 for the full control effect
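Parasite growth measured via integrated firefly luciferase reporter in P. falciparum. Infected erythrocytes at 2% hematocrit, 0.05% parasitemia final were treated 96 hours at 37 C under 5% CO2, and luminescence was read.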
Numbers without * were called inactive; ? = inconclusive; / = no result given. Unless noted, calls come from the whole dose curve; as a rule, active = well fitted curve in the direction sought with a large enough effect; inconclusive = small, poorly fitted or top-dose-only effect, or another doubt; inactive = no such curve, though single readings can be large; an effect the other way counts as inactive or inconclusive. Potency is the fitted concentration of half-maximal effect.

SMILES	Pf growth 48h	SARS PLP yeast	Sm TGR inh	Pf growth 96h
O=C(Cn1nnc(-c2ccc(N3CCOCC3)cc2)n1)N1CCOCC1	129.0%	-0.2%	3.5%	267.5%
CCOC(=O)c1[nH]c2ccc(F)cc2c1NC(=O)CN1CCc2cc(OC)c(OC)cc2C1	11.7µM*	-2.2%	-10.6%	?
O=C(NC(=S)Nc1ccc2c(c1)OCCO2)c1ccccc1F	?	-0.3%	?	?
N#Cc1cccc(NC(=O)C2CCN(S(=O)(=O)c3ccc4[nH]c(=O)ccc4c3)CC2)c1	/	/	5.7%	/
CCN1CCN(Cc2ccc(NC(=O)c3ccc(C)c(NC(=O)c4ccno4)c3)cc2C(F)(F)F)CC1	?	-3.3%	8.3%	?
Cn1c(=O)c2c(nc(NCCc3ccccc3)n2Cc2cccc(Br)c2)n(C)c1=O	/	/	-7.2%	/
COc1ccc(C(=O)OCc2ccccc2F)cc1S(=O)(=O)N1CCCC1	9.28µM*	-4.7%	-1.2%	13.1µM*
CC1CCN(CCCn2c(=S)[nH]c3ccccc3c2=O)CC1	-2.9%	13.9%	3.7%	94.0%
COc1ccc(/C=N\NC(=O)c2ccc(-c3ccccc3)cc2)c(OC)c1OC	8.9%	4.2%	6.2%	0.828µM*
Cc1ccc(NC(=O)CN2CCc3ccccc3C2)cc1S(=O)(=O)N1CCOCC1	-8.5%	-3.2%	-1.5%	?
Cc1oc2ncn(CC(C)C)c(=O)c2c1C(=O)N(Cc1ccccc1)C(C)C	/	/	-2.5%	/
CCN(CC)c1ccc(S(=O)(=O)N2CCOCC2)cc1NC(=O)CN1CCN(Cc2ccccc2)CC1	?	-0.3%	0.3%	10.4µM*
Cc1ccccc1C(=O)N1CCC(C(=O)Nc2ccc(S(=O)(=O)N3CCCC3)cc2)CC1	?	3.7%	-5.4%	/
Cc1cc(C[n+]2cc(Cl)ccc2N)c2ncccc2c1	13.1µM*	-0.2%	0.5%	?
CCN1CCN(C(c2ccccc2Cl)c2sc3nc(-c4ccco4)nn3c2O)CC1 (stereo not drawn)	/	/	-4.9%	/
CCOc1ccc(CCNc2ccc3nnc(-c4ccccc4)n3n2)cc1OCC	?	3.0%	0.4%	4.65µM*
CCOC(=O)c1c(-c2ccc(OC)cc2)csc1NC(=O)CSc1ccccc1	/	-5.6%	-16.4%	13.1µM*
C=CCOc1cccc(C2/C(=C(\O)c3ccc4c(c3)OCCO4)C(=O)C(=O)N2CCN2CCOCC2)c1 (stereo not drawn)	5.6%	-2.2%	-8.6%	?
Cc1cc(N=NC(=O)c2ccccc2)ccc1O	14.6%	-0.8%	11.2µM*	16.0%
CCOc1ccc(-c2cnc(N)n2C)cc1	14.7%	-2.9%	-7.6%	23.3%
COc1ccc(/C=C2\C(=O)NC(=S)N2C(=O)c2ccc(C)cc2)cc1	35.0%	0.4%	1.3%	7.38µM*
COc1ccccc1CNC(=O)C1CCN(S(=O)(=O)c2ccc3c(c2)NC(=O)CO3)CC1	-11.8%	0.1%	-7.6%	10.4µM*
O=c1c2cnn(-c3ccccc3Cl)c2ncn1Cc1cccnc1	?	-4.0%	6.5%	13.1µM*
COc1cccc(NC(=O)c2cccc(S(=O)(=O)N3CCN(Cc4ccccc4)CC3)c2)c1	?	-13.5%	-12.3%	7.38µM*
COc1ccccc1NC(=S)NC(=O)c1c(-c2ccccc2Cl)noc1C	?	-1.9%	-12.2%	22.4%
SMILES	Pf growth 48h	SARS PLP yeast	Sm TGR inh	Pf growth 96h
CCN1CCN(Cc2ccc(NC(=O)c3ccc(C)c(NC(=O)C4=NN(c5ccccc5)C(=O)C4)c3)cc2C(F)(F)F)CC1	0.415µM*	-0.9%	5.6%	0.522µM*
O=[N+]([O-])c1cccc(-c2c[n+]3c(n2-c2ccccc2)SCC3)c1	1.04µM*	-6.9%	2.2%	1.04µM*
COc1ccc(C(=O)Nc2ccccc2N2CCOCC2)cc1S(=O)(=O)N1CCOCC1	5.86µM*	-2.2%	-21.1%	1.85µM*
CCN1CCN(S(=O)(=O)c2ccc(S(=O)(=O)N(CC)Cc3ccccc3)cc2)CC1	13.1µM*	0.8%	-5.8%	?
CCOC(=O)c1[nH]c(C)c(/C(O)=C2\C(=O)C(=O)N(CCN3CCOCC3)C2c2ccco2)c1C (stereo not drawn)	2.0%	-0.4%	/	-3.5%
CCc1ccc(NCc2cc3ccc(OC)cc3n(CC(=O)Nc3ccccc3C)c2=O)cc1	/	/	1.8%	/
CC(NCC(=O)Nc1cc(S(=O)(=O)N2CCOCC2)ccc1N1CCOCC1)c1ccco1 (stereo not drawn)	?	-0.8%	-22.9%	5.86µM*
CCOc1ccc(S(=O)(=O)N(C)C2CCCCC2)cc1	28.4%	8.0%	?	1.65µM*

Assay outcomes: PubChem, National Center for Advancing Translational Sciences (NCATS)
